This is part of a sample that, as a whole, favours compounds with a hit. Of some 79,000 tested, about 15% had one in any assay. A number with no mark means an inactive call. Activity calls are given as the source filed them. Rule as the data show it: active = growth inhibition above about 70%; inactive = the rest.
Assay: NCI Yeast Anticancer Drug Screen. Data for the mec2-1 strain (AID 157)
Conditions: S. cerevisiae mec2-1 strain, at 33.0 µM, stronger effect = higher value
Method in brief: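 mec2-1 yeast strain, carrying an alteration in DNA damage repair or cell cycle control, was exposed to compounds; growth inhibition was measured relative to vehicle-treated controls.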

| Compound | growth inhibition |
| --- | --- |
| O=C1/C(=C/c2ccccc2)CCCC1CN1CCCCC1 (centres undefined) | 48% |
| C#CCN(Cc1ccc2nc(N)[nH]c(=O)c2c1)c1ccc(C(=O)NC(CCC(=O)O)C(=O)O)cc1 (centres undefined) | 89% (active) |
| CCOC1(c2cccc([N+](=O)[O-])c2)c2ccccc2Oc2ccccc21 | 7% |
| O=C(O)CNC(=S)Nc1ccccc1 | 54% |
| N/C(=N/N=C/c1cc(Br)cc(Br)c1O)NO | 87% (active) |
| C[Si](C)(C)/C=C/CCNC(C#N)c1ccccc1 (centres undefined) | 23% |
| CCCCCCCCCCCCCCCCOP(=O)(O)OCC(N)C(=O)O (centres undefined) | 98% (active) |
| CC1=C(C(=O)NCc2ccccc2)C(c2ccccc2)C(C(=O)NCc2ccccc2)=C(C)N1 | 18% |
| O=[N+]([O-])c1cc(S(=O)(=O)Nc2ccccc2)ccc1Nc1ccccc1 | 89% (active) |
| COc1cc2ccnc(-c3c4ccccc4c(N)c4c(OC)c(OC)ccc34)c2cc1OC | 7% |
| CCOC(=O)C(Br)C(Br)c1ccccc1Cl (centres undefined) | 99% (active) |
| CCOC(=O)C1=C(C)NC(C)=C(C(=O)OCCNC(=O)c2ccc(N=[N+]=[N-])cc2)C1c1ccccc1C(F)(F)F (centres undefined) | 13% |
| Cc1cc(C)c(NC(=S)NC(=O)c2ccccc2)cc1C | -46% |
| CNCCCNc1c2ccccc2nc2cccc([N+](=O)[O-])c12 | 95% (active) |
| COc1c(O)c(C=O)c(Br)c(C=O)c1O | 47% |
| Cc1c(C)c(C)c(CSC(=N)N)c(C)c1C | 31% |
| O=C(CSC(=S)N1CCCCC1)Nc1nc2c(s1)CCCC2 | 1% |
| CNC(=O)OCc1c(COC(=O)NC)c(-c2ccc(Cl)cc2)n2c1CCC2 | -36% |
| CC(=O)OC1CC2C(C)(C)C(=O)C=C[C@]2(C)C2CCC3(C)C(=CCC3[C@H](CO)C[C@H](O)C(=O)C(C)(C)O)[C@]12C (some centres undefined) | -40% |
| CCCCCCOC(=O)NCCOC(=O)Nc1ccccc1 | 5% |

| Compound | growth inhibition |
| --- | --- |
| C[C](C)(C)[Ge]([O][Ge]([c]1ccccc1)[c]1ccccc1)([O][Ge]([c]1ccccc1)[c]1ccccc1)[C](C)(C)C | 80% (active) |
| CCc1c(Cl)c(C)cc(O)c1Cl | 12% |
| Cc1nc(Nc2ccccc2[N+](=O)[O-])sc1C(=O)CC(=O)C(=O)Nc1c(C(C)C)cccc1C(C)C | 6% |
| O=[N+]([O-])c1cccc2nc3ccccc3c(NCCCn3ccnc3[N+](=O)[O-])c12 | 96% (active) |
| CCCCCCC(O)CNCc1ccnc2ccc(OC)cc12 (centres undefined) | 29% |
| Cc1c2cccc(Sc3ccccc3)c2c2c3c(cccc13)[S+](c1ccccc1)C2 (centres undefined) | 95% (active) |
| C=C1CCC(O)C/C1=C/C=C1\CCCC2(C)C1CCC2C(C)CCCC(C)C (centres undefined) | 2% |
| NC1=NNC2(C(N)=N1)c1ccccc1-c1ccccc12 | 29% |
| COc1cc2cc3c4cc(OC)c(OC)cc4cc[n+]3c(C)c2cc1OC | -16% |
| COC(=O)NC1C(C)OC(OC2C/C=C(/C)C3C=CC4C(OC5CC(OC6CC(O)C(OC7CC(O)C(OC)C(C)O7)C(C)O6)C(O)C(C)O5)C(C)CC(C)C4C3(C)/C(O)=C3\C(=O)OC4(CC(C)C(CO)=CC4/C=C\2C)C3=O)CC1(C)[N+](=O)[O-] (centres undefined) | 5% |
| O=C1CSC(c2cccc(Cl)c2)N1c1ccc(-c2ccc(-n3c(-c4ccccc4)nc4ccccc4c3=O)cc2)cc1 (centres undefined) | 9% |
| CCOC(=O)C(C(=O)OCC)=P(c1ccccc1)(c1ccccc1)c1ccccc1 | 0% |
| COc1ccc(N=CN(C)C)c(C)c1 | 85% (active) |
| Cc1cc(S(=O)(=O)Nc2nnc3cnc4ccccc4n23)c(S)cc1Cl | 19% |
| O=C(Oc1ccc2c(c1)CN(Cc1ccccc1)CO2)c1ccccc1 | 8% |
| CN(C)[C@@H]1C(=O)C(C(N)=O)=C(O)[C@@]2(O)C(=O)C3=C(O)c4c(O)cccc4C[C@H]3C[C@@H]12 | 97% (active) |
| O=[N+]([O-])c1ccc2c(c1)/C(=N/N=C1c3ccccc3Cc3ccccc31)c1cc([N+](=O)[O-])cc([N+](=O)[O-])c1-2 | 98% (active) |
| Cc1nc2c(Br)cc(Br)cc2c(=O)n1-c1ccccc1NC1OCC(O)C(O)C1O (centres undefined) | 38% |
| Cc1cc(N(CCOS(C)(=O)=O)CCOS(C)(=O)=O)ccc1C=Nc1ccc(-c2nc(Cc3ccccc3)sc2C)cc1 | 93% (active) |

Reference: PubChem BioAssay (NCI)
